Hits are enriched below; roughly 14% of the tested compounds scored in any of these assays.
HCMV inh – qHTS Assay for inhibitors of the human cytomegalovirus (HCMV) | activity change, negative = inhibition, % at 57.5 µM | 4.5% of 410,000 active | AID 1259415, 2018 | HFF cells, HCMV-luciferase reporter, 72 h; hits give low values; in the data active means activity change below about -60%; inconclusive means no clear call, values can overlap the other calls; inactive means above about -39%
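Screen run at 2 compound doses on HFFs infected with reporter HCMV, MOI 1 PFU/cell. Luciferase activity from cell lysates at 72 h post infection gave inhibition relative to buffer-only and Salinomycin wells.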
FBPA Giardia inh – qHTS Assay for Inhibitors of Fructose-1,6-bisphosphate Aldolase from Giardia Lamblia | A8B2U2 | purified Giardia FBPA | Potency, µM (titrated, usually from 59.6 µM), inactives show at the highest dose activity, negative = inhibition, hits mostly inhibitors | 0.71% of 290,000 active | AID 2451, 2010; further: potency means the concentration at half of the fitted maximal effect; nearly all actives have a fitted effect of over 55% in size
Target sequence (A8B2U2 whole entry, looked up): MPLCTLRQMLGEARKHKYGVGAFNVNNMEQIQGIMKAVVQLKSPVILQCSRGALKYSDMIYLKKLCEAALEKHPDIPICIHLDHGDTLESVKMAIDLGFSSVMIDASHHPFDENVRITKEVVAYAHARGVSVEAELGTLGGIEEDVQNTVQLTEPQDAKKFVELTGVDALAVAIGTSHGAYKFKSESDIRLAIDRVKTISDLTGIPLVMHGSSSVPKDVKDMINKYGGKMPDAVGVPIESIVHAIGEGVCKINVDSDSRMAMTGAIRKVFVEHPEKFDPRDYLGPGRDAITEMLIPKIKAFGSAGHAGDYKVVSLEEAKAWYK
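Giardia FBPA (40 nM reagent) was preincubated 10 min at RT with compound (up to 57.5 uM final), then substrate plus GAPDH/TPI/NAD/arsenate coupling system with diaphorase/resazurin was added; resorufin fluorescence (525/598 nm) was read after 20 min.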
Sm TGR block – qHTS Assay for the Inhibitors of Schistosoma Mansoni Peroxiredoxins; 3% of 360,000 active; Potency, µM (highest dose often 114 µM), inactives show at the highest dose activity change, negative = inhibition, usual class: inhibitors; purified TGR, DTNB reduction, TNB absorbance 405 nm; further: potency means the concentration at half of the fitted maximal effect; nearly all actives have a fitted effect of over 60% in size
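Kinetic colorimetric format: TGR-catalysed, NADPH-driven DTNB reduction monitored via TNB absorbance. Enzyme dispensed at 20 nM; compound exposure 15 min at room temperature before reaction start.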
Pf growth 48h – Primary qHTS for delayed death inhibitors of the malarial parasite plastid, 48 hour incubation. P. falciparum luciferase growth in erythrocytes, 48 h. Potency, µM (titrated, usually from 28.7 µM), for the others: at the top dose activity change, negative = inhibition, actives largely listed as inhibitors. 5.9% of 310,000 active. AID 504832, 2011; further: potency means the concentration at half of the fitted maximal effect
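First compound was added to culture medium, then infected red cells at 0.1% parasitemia and 2% hematocrit (final). After incubation at 37 C under 5% CO2, luciferase detection reagent was dispensed and light output recorded.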
Pf growth 96h – Primary qHTS for delayed death inhibitors of the malarial parasite plastid, 96 hour incubation; P. falciparum luciferase reporter growth, 96 h; Potency, µM (doses to about 28.7 µM), inactives show top-dose activity change, negative = inhibition, usual class: inhibitors; 6.9% of 320,000 active; AID 504834, 2011; further: potency means the concentration at half of the fitted maximal effect
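P. falciparum expressing integrated firefly luciferase, in erythrocytes at 2% hematocrit, 0.05% parasitemia, incubated with compounds 96 h at 37 C, 5% CO2. Growth inhibition read as loss of luminescence; two-generation exposure targets delayed-death apicoplast inhibitors.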
* marks the source's active call; other numbers are inactive results; ? = inconclusive; nt = no result given; ! = not active in a repeat; [ ] = remark or other dose. Unless noted, the call rests on the fitted dose curve; in most records, active means well fitted curve in the direction sought with a large enough effect; inconclusive means small, poorly fitted or top-dose-only effect, or another doubt; inactive means no such curve, though single readings can be large; an effect the other way counts as inactive or inconclusive. On the % scale 0 is the no-effect control and ±100 the full control effect.

SMILES | HCMV inh | FBPA Giardia inh | Sm TGR block | Pf growth 48h | Pf growth 96h
CC(C)CCNC(=O)C(c1ccncc1)N(Cc1cccs1)C(=O)Cn1nnc(-c2ccc(F)cc2)n1 (stereo not drawn) | 14 | -12% | ? | 15µM* | 62%
COc1ccc(Br)cc1[C@H]1[C@@H]2C=CCC[C@@]2(C)C(=O)N1Cc1ccccc1 | 16 | 0% | -7% | ? | 12µM*
Cc1ccc(NC(=O)Nc2cnccn2)cc1 | 50 | -9% | 3% | 42% | -24%
COc1cc2nc(SCc3c(C)noc3C)n(CCC3=CCCCC3)c(=O)c2cc1OC | 181 | 2% | 2% | ? | 1.7µM*
Cn1c(=O)c2c(ncn2CCO)n(C)c1=O | 6 | -1% | 14% | 7% | 4.3µM*
COc1cc(C(=O)Nc2cccc(-n3cnnn3)c2)cc(Cl)c1OC | -32 | -10% | 5% | 9.3µM* | ?
COc1ccc(-c2c(C)oc3ccc(C)cc23)cc1 | -40 | 1% | 16% | 2% | 72%
O=C1CSC(c2ccc([N+](=O)[O-])cc2)N1CCN1CCCCC1 (stereo not drawn) | 18 | 1% | 9% | 32% | ?
O=C(c1ccc(N2C(=O)C3C4CC(C(Br)C4Br)C3C2=O)cc1)N1CCCCC1 (stereo not drawn) | 9 | 3% | 2% | ? | 71%
C[C@H](CCCC/C=C/C(=O)O)O[C@@H]1O[C@@H](C)[C@H](O)C[C@H]1O | 3 | nt | 56µM* | -1% | ?
Cc1ccc(NC(=O)c2ccc(C)c(S(=O)(=O)N3CCCCCC3)c2)cc1 | ? | nt | 16% | nt | nt
O=C(NC1CC1)c1ccc(CSCc2cccc(F)c2)o1 | 50 | -8% | 35µM* | nt | -9%
Cc1nn(C)cc1CNCc1c(C(=O)N2CCCCC2)nc2c(C)cccn12 | -32 | 5% | nt | -5% | 8%
O=C(N/N=C\C=C\c1ccc2c(c1)OCO2)C1COc2cc3ccccc3cc2O1 (stereo not drawn) | -14 | 2% | 4% | 0% | 5%
O=C(Nc1ccc(Br)cc1Cl)NC1CC1 | ? | 5% | 11% | 43% | 6%
O=C(/C=C/c1ccc(OCCCF)cc1)Nc1ccnc(-c2ccncc2)n1 | ? | 1% | -2% | 13µM* | 13µM*
CN1CCCC[C@@H]1CCN1c2ccccc2Sc2ccc(S(C)=O)cc21 (stereo partly drawn) | nt | -7%[21.7 µM] | nt | ? | ?
Cc1c(Cl)cccc1NC(=S)Nc1ccc(S(=O)(=O)Nc2ncccn2)cc1 | 3 | nt | nt | nt | nt
CCCCNC(=O)C(NC(=O)c1cccc2ccccc12)C(=O)c1ccccc1 (stereo not drawn) | -8 | nt | nt | nt | nt
O=C(C1CCN(S(=O)(=O)N2CCC3(CC2)OCCO3)CC1)N1CCc2ccccc2C1 | 52 | 2% | 2% | nt | 5.2µM*
CCCC(=O)N1CC2(CCN(C)CC2)c2c(n(C)c3cc(OC)ccc23)[C@H]1CO | 17 | nt | nt | nt | nt
CCc1noc2c1/C(=N\O)CC(c1ccccc1)C2 (stereo not drawn) | -32 | 1% | 10% | 8.3µM* | 85%
Cn1c(=O)cc(SCC(=O)N2CCCC2)c2ccccc21 | 79 | -12% | -7% | 4% | 92%
CCOc1cc(S(=O)(=O)n2cc(-c3ccc(F)cc3)c(N)n2)cc(OCC)c1OCC | 19 | -20% | -1% | 8.3µM* | nt
Cc1nc2cc(C(F)(F)F)ccc2n1C1CCN(Cc2nnnn2Cc2ccc3c(c2)OCO3)CC1 | 23 | 12% | -27% | 4.7µM* | -1%
SMILES | HCMV inh | FBPA Giardia inh | Sm TGR block | Pf growth 48h | Pf growth 96h
c1ccc(-c2ccccc2-c2nc(-c3ccncc3)no2)cc1 | -39 | 0% | 2% | ? | 14%
Cc1ccc(CSCc2ccc(C(=O)NC3CC3)o2)cc1 | 0 | nt | -5% | 1.2µM* | ?
Cc1ccc(S(=O)(=O)N2CCCOC2CNC(=O)C(=O)NCc2ccco2)cc1 (stereo not drawn) | -28 | 4% | -17% | 6% | ?
COc1ccc(C2=CC(=O)CC(C)(C)C2=O)cc1 | -18 | nt | nt | nt | nt
O=C(Cc1ccc(NC(=O)C2CCN(C(=O)C3CCCC3)CC2)cc1)Nc1cccc(C(=O)N2CCCCC2)c1 | 7 | nt | nt | nt | nt
CCOc1ccc(C2C(C(=O)c3ccc(C)o3)=C(O)C(=O)N2CCN2CCOCC2)cc1OC (stereo not drawn) | 39 | -10% | 50µM* | -6% | 15%
CCc1cc(=O)oc2c3c(cc(OCC(=O)NCCCC(=O)O)c12)OC(C)(C)CC3 | -7 | 7% | 12% | ? | ?
CCC(=O)N/N=C/c1ccc(OS(=O)(=O)c2ccccc2)cc1 | 104 | -4% | -19% | 10µM* | ?
COc1cc(OC)c(OC)cc1CNc1cc(C)ccc1OC | ? | -13% | 40µM* | ? | ?
C#Cc1ccc([C@H]2C=C(C(=O)N3CCN(Cc4ccc5c(c4)OCO5)CC3)O[C@@H](OCc3ccc(CO)cc3)C2)cc1 | 0 | 0% | ? | ? | 3.3µM*
COc1ccc(NC(=O)Nc2cccc(-c3cn4cccnc4n3)c2)cc1 | 8 | nt | -19% | nt | nt
O=C(C1=C[C@H](c2ccc3c(c2)OCO3)C[C@H](OCc2ccc(CO)cc2)O1)N1CCN(Cc2ccc3c(c2)OCO3)CC1 | 0 | -14% | -5% | 4.1µM* | 13µM*
O=C(Nc1ccc2c(c1)OCO2)[C@@H]1[C@@H]2C(=O)N(C3CCCCC3)C(=O)[C@@H]2C2c3ccccc3C=CN21 (stereo partly drawn) | 37 | ? | -16% | ? | -11%
CC(=O)/C(=N/Nc1cccc(C)c1)N1CCOCC1 | -5 | -13% | 50µM* | 12% | nt
O=S(=O)(c1ccc(Cl)cc1)c1cnc2ccccc2n1 | -32 | 6% | ? | ? | 10µM*
O=C1c2c(O)ccc(O)c2C(=O)c2c(NCCNCCO)ccc(NCCNCCO)c21 | -98* | ? | -9% | 0.83µM* | 0.93µM*
Cc1ccccc1NC(=O)CSc1nn2c(=O)c(C)nnc2s1 | -35 | -7% | 5% | ? | ?
O=C(Nc1ccncc1NC(=O)c1cccc([N+](=O)[O-])c1)c1cccc([N+](=O)[O-])c1 | -28 | 4% | 7% | ? | 2.3µM*
COc1ccc(N(C(C)=O)C2C=CS(=O)(=O)C2)c(OC)c1 (stereo not drawn) | 34 | 3% | -4% | 36% | 10µM*
O=C(c1ccc(C#Cc2ccccc2)o1)N1CCN(c2ccccn2)CC1 | ? | 0% | 1% | -19% | 8.3µM*
O=C(O)c1cccc(Nc2ncnc3ccc(Br)cc23)c1 | 0 | -20% | 2% | 7% | 28%
Cc1ccc(C)c(S(=O)(=O)c2nnn3c2nc(NC2CCCC2)c2sccc23)c1 | -107* | nt | 11% | nt | nt
Cc1ccc(Nc2nc(N)nc(CN3CCN(Cc4ccc5c(c4)OCO5)CC3)n2)c(C)c1 | -23 | 20% | 5% | 12µM* | ?
CC(C)(C)OC(=O)N1CCC(C(=O)N2CCOCC2)CC1 | 16 | -2% | ? | 42% | 5%
